Compounds without any hit were thinned out: in the full panel of roughly 83,000, 20% have a hit.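 Treatment: one concentration, 48 hours, 96-well format. Scoring: percent growth, with anything below 10 considered active.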 Activity calls are given as the source filed them.
Tested on: SNB-19 CNS
Assay: NCI-60 one-dose screen, 48 h (100 = growth as untreated, 0 = no growth, -100 = all killed)
Conditions: 10 µM
Protocol: Growth inhibition of the SNB-19 human tumor cell line is measured as a screen for anti-cancer activity. Cells are grown in 96 well plates and exposed to the test compound for 48 hours. Compounds are tested at a single concentration, which is 10^-5 M for most compounds. The reported endpoint is percent growth (GI% or GIPRCNT), where numbers from 0 - 100% represent growth inhibition, and numbers from -100% - 0 represent cell death. For example, a value of 40 represents 60% growth inhibition. A value of 0 means no net growth occurred over the course of the experiment. A value of -40 indicates 40% of cells at the beginning of the experiment died by the end of the experiment. A value of -100 means all cells are dead at the end of the experiment.
NCI-60 Human Tumor Cell Lines Screen was performed using the standard one-dose NCI protocol, which is described in more detail at https://dtp.cancer.gov/discovery_development/nci-60/default.htm.
Compounds with GIPRCNT values below 10 were considered active. Activity score was based on GIPRCNT using the following formula: […]
Score is 0 for GIPRCNT values of 100 or above, 50 for GIPRCNT values of 0, and 100 for GIPRCNT values of -100.

SMILES	growth
CN1CCc2c(sc3ncnc(N/N=C/c4cn(-c5ccccc5)nc4-c4ccc(Cl)cc4)c23)C1	34.3% (inactive)
O=C1Nc2ccc(Cl)cc2/C1=C/c1cccc(OCc2ccccc2)c1	44.2% (inactive)
CN1C(=O)N(C)C2SC(N/N=C/c3ccccc3)=NC21 (stereo not given)	74.6% (inactive)
O=C(/C=C/Nc1ccccc1)c1ccc2c(c1)Nc1ccccc1S2	36.3% (inactive)
Cc1ccc(/C=C(\C#N)n2nnc3c(F)cccc32)cc1	23.6% (inactive)
CCCCCc1ccc(S(=O)(=O)Nc2cc(-c3csc(N(C)C(C)=O)n3)ccc2N2CCN(C)CC2)cc1	41% (inactive)
CCOC(=O)N/C(=C1/OCCN1C)[P+](c1ccccc1)(c1ccccc1)c1ccccc1	71.6% (inactive)
C=C1CCC2C3(C)COC(c4c(F)cccc4F)OC3CCC2(C)C1CC(O)C1=CCOC1=O (stereo not given)	86.2% (inactive)
Cc1ccc(-c2ccc(SCC(=O)Nc3ccc(S(N)(=O)=O)cc3Br)nn2)cc1	39.5% (inactive)
O=C1Nc2ccc(F)cc2/C1=C/c1cccc(OCc2ccccn2)c1	52.3% (inactive)
Cn1cc(/C=N/Nc2cccc(Cl)n2)c2ccccc21	76.9% (inactive)
O=C(Nc1ccc(OCc2ccccc2)cc1)Nc1ccc(Cl)c(C(F)(F)F)c1	8.37% (active)
COc1ccc([C@H]2C(C(=O)c3ccc(Cl)cc3)C3(N[C@@H]2c2ccccc2)C(=O)Nc2ccc(Br)cc23)cc1 (stereo not given in full)	20.1% (inactive)
Oc1ccc(/C=C2\CCCc3cc4ccc(O)cc4[o+]c32)c(O)c1	58% (inactive)
N#Cc1ccc(-c2nn(-c3ccc(C(=O)O)cc3)cc2CNc2ccc(Oc3ccccc3)cc2)cc1	28.6% (inactive)
CN1C(=O)N(C)C2SC(N/N=C/c3ccc(F)cc3)=NC21 (stereo not given)	43.1% (inactive)
CC(=O)NNc1ccc2nnc(-c3ccc(Br)cc3)n2n1	92% (inactive)
O=C1CCC(N2Cc3c(C#CCCCNC(=O)c4ccc(NC(=O)[C@@H]5NC6(CCCCC6)[C@@]6(C(=O)Nc7cc(Cl)ccc76)[C@H]5c5cccc(Cl)c5F)cc4)cccc3C2=O)C(=O)N1 (stereo not given in full)	58.8% (inactive)
CC(C)CCSc1nc(NC2CC2)c(C#N)c(-c2ccc(C(C)C)cc2)n1	98.6% (inactive)
O=C(Nc1ccc(I)cc1)Nc1nc2ccc([N+](=O)[O-])cc2s1	-94.3% (active)

SMILES	growth
CC1(c2ccccc2)NC(=O)N(CC(=O)Nc2ccc(C(=O)/C=C/c3ccc(Cl)cc3)cc2)C1=O (stereo not given)	30.9% (inactive)
CCCn1c(=O)c2[nH]c(-c3ccc(OCc4nc5ccc(C#N)cc5[nH]4)cc3)nc2n(CCC)c1=O	80.8% (inactive)
O=C(NCCCCC(c1ccc(F)cc1)c1ccc(F)cc1)NCCCc1cccnc1	24.5% (inactive)
O=C(CSc1nnc(-c2c[nH]c3ccccc23)n1-c1ccccc1)Nc1ccc(C(=O)/C=C/c2ccc(Cl)cc2)cc1	73.1% (inactive)
O=C(Cn1nc(-c2ccccc2)ccc1=O)NN1C(=O)c2ccccc2C1=O	89.8% (inactive)
COc1cccc2nc(Nc3cccc(NC(=O)c4ccc(CN5CCCN(C)CC5)c(C(F)(F)F)c4)c3)ccc12	-99.3% (active)
CN1CCN(c2ccc(Nc3nc(NCCCNC(=O)c4ccc(Cl)cc4)c4sccc4n3)cc2)CC1	104% (inactive)
O=C(Nc1nc2ccc([N+](=O)[O-])cc2s1)Nc1cc(Cl)ccc1I	4.09% (active)
COc1cc(NC(=O)c2cc(-c3ccc(F)cc3F)ccc2O)cc(OC)c1OC	31.1% (inactive)
O=C1NC(=NC23CC4CC(CC(C4)C2)C3)N/C1=C\c1ccc2ncccc2n1	-7.61% (active)
N#Cc1c(NC(=O)c2ccc(C(O)(C(F)(F)F)C(F)(F)F)cc2)sc2c1CCC(=O)C2	-15.9% (active)
O=C(NO)c1ccc(CNC(=O)[C@H]2Cc3c([nH]c4ccccc34)[C@H](c3ccc(Cl)cc3)N2)cc1	15.5% (inactive)
O=C(Nc1ccc(Cl)c(C(F)(F)F)c1)c1cncc(C#Cc2cnc3ccc(N4CCOCC4)nn23)c1	-10.8% (active)
COc1ccc2[nH]c(O)c(N=NC(=O)COc3ccc(NC(=O)Nc4ccc(Cl)cc4)cc3)c2c1	3.67% (active)
CC(=O)Nc1ccc(-c2cn(-c3cccc(C(=O)Nc4ccc(F)c(C(F)(F)F)c4)c3)nn2)cn1	43.8% (inactive)
Cc1ccc(/C=C/C(=O)c2ccc(NC(=O)CSc3nnc(-c4c[nH]c5ccccc45)n3-c3ccccc3)cc2)c(C)c1	72.2% (inactive)
CN1CCN(c2ccc(Nc3nc(NCCCNC(=O)C4CCCCC4)c4sccc4n3)cc2)CC1	77.3% (inactive)
O/N=C(\CSc1nnc(-c2c[nH]c3ccccc23)n1-c1ccccc1)c1ccc(Br)cc1	-9.28% (active)
COc1ccc(C(=O)Nc2ccc(-c3ccc4c(c3)NC(=O)/C4=C\c3ccc[nH]3)cc2)cc1	60.8% (inactive)
CCOC(=O)CNC(=O)CN(Cc1ccccc1)C(=O)[C@@]1(C)CCC[C@]2(C)[C@H]3CC4C(C(C)C)=C[C@]3(CC[C@H]21)[C@@H]1C(=O)CCC(=O)[C@H]41	81.1% (inactive)
